Measured values taken from PubChem BioAssay AID1578 (Sanford-Burnham Center for Chemical Genomics, 2009).
The whole screen tested about 290,000 compounds, of which about 3,000 (1%) were called active. Rule as the data show it: active = inhibition mostly above about 36% (no sharp cut-off); inactive = mostly below about 34%. This excerpt belongs to a sample that is enriched for actives.

assay: inhibition of NOD1-driven NF-kB reporter – cell-based, luminescence, uHTS, primary screen (AID 1578); settings: NOD1-driven NF-kB luciferase reporter cells, at 4 µM, active compounds read high;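 also: HEK-293T reporter cells stimulated with the NOD1 agonist gamma-tri-DAP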

inhibition, active:
COc1ccc2c(c1OC)C(=O)OC2 33.6%
COc1ccc(C2=NN(c3ccccc3)C(c3cccs3)C2)cc1 (centres undefined) 46.8%
Cc1nn(C(C)(C)C)c(OC(=O)c2cccs2)c1Sc1ccccc1 68.5%
O=C(NCC(Cl)c1ccc2ccccc2c1)c1c(F)cccc1F (centres undefined) 31.2%
CC(=O)n1cc(N(C(=O)CCl)c2ccc([N+](=O)[O-])cc2)c2ccccc21 38.7%
Cc1ccc(NC(=O)c2cc(-n3cnnc3)ccc2Cl)c(C)c1 63.4%
CN(/N=C/c1cc(Cl)ccc1O)C1=NS(=O)(=O)c2ccccc21 30.8%
CCOc1ccccc1NC(=O)c1cc(C(=O)c2cc(Br)ccc2O)coc1=N 56.4%
C=CCN=C1NN=C(c2cc(C)n(CCOC)c2C)CS1 88.5%
O=C(CCl)N1c2ccccc2CCc2ccccc21 94.7%
O=C(CCl)Nc1cccc(S(=O)(=O)NC2=NCCC2)c1 64.9%

inhibition, inactive:
Cc1ccccc1C(=O)N1CCC(C(N)=O)CC1 24.1%
CNC(=O)/C=C1\NC(C)(C)Cc2c1ccc1ccccc21 14.5%
CCOC(=O)c1c(/N=C/c2ccccc2O)sc2c1CCC2 8.8%
CCN(CC)CCOC(=O)c1ccc(NC(=O)c2ccc(Cl)c(S(=O)(=O)N3CCCCCC3)c2)cc1 13.1%
CCOC(=O)[C@@H]1[C@H]2COc3ccc(Br)cc3[C@H]2N2C(=O)N(c3ccc(C)cc3)C(=O)[C@]12C -18.3%
CCC(C(=O)NC1CCCC1)N(C(=O)Cn1nnc(-c2ccc(OC)c(OC)c2)n1)c1cccc(O)c1 (centres undefined) -30.7%
CC1(C)CC(=O)c2sc(NC(=O)c3ccccc3)nc2C1 -45.6%
COc1ccc(-c2nnc(SCC(=O)N3c4ccccc4Sc4ccccc43)o2)cc1 -16.3%
C/C(=N\NC(=O)c1c(Br)cnn1C)c1ccc(NC(=O)c2ccc(F)cc2)cc1 -45.8%
O=C(Nc1nc(-c2cccs2)cs1)c1ccc(Cl)s1 -18.7%
COc1cc(CN2CCCC(N3CCN(c4ccc(F)cc4)CC3)C2)ccc1F (centres undefined) 61.4%
Brc1ccc(-c2nc(-c3ccncc3)no2)cc1 -20.7%
Cc1ccc(C(=O)c2coc3cc([N+](=O)[O-])c(O)c([N+](=O)[O-])c23)cc1 21.2%
CC(C)(C)c1nnc(N/N=C/c2ccccc2O)n(N)c1=O -45.8%
O=C(N/N=C/c1ccc(OC(F)F)cc1)c1ccc(CSc2nc3ccccc3[nH]2)cc1 -27.9%
CNc1ccccc1C(C)(C)c1cc(-c2cccc(Br)c2)no1 18.9%
NC(=O)c1ccc(NC(=O)c2ccc(CN3CCOCC3)cc2)cc1 -20.3%
O=C(Nc1ccccc1)C1(c2ccccc2)CC1(Cl)Cl (centres undefined) -28.2%
CCNc1ccc([N+](=O)[O-])cc1 -1.6%
COc1ccc(-c2cc(C(=O)NCC3CCCO3)c3cc(C(C)C)ccc3n2)cc1 (centres undefined) -1.8%
COc1ccc(CN2CCSc3sccc3C2=O)cc1 -4.1%
Cc1cc(C)nc(Nc2cccc(Cl)c2)n1 -14.1%
CCOC(=O)CN1C(=O)S/C(=C/c2ccco2)C1=O -37.3%
CCN(CC)C(=O)C[n+]1cccc(/C=N/O)c1 -12.8%
CCOc1ccccc1Nc1ncnc2ccc(Br)cc12 -11.1%
Cc1cc(N2CCC(C(N)=O)CC2)nc(-c2ccccc2)n1 2%
NC(=O)COc1ccc(/C=N\NC(=O)c2ccc(-c3ccccc3)cc2)cc1 2.5%
c1cncc(-c2nnc3sc(C4CCCCC4)nn23)c1 -14.1%
CCOC(=O)c1c(C)sc2c1N(C(=O)CN(CC)CC)c1cc(Cl)ccc1S2 -0.4%
Cc1noc(C)c1C(=O)OCC(=O)Nc1ccccc1Oc1ccccc1 -14%
COc1ccccc1NC(=O)C(CCS(C)(=O)=O)N1C(=O)c2ccccc2C1=O (centres undefined) -3.2%
O=C(Nc1ccc(N2CCCCCC2)cc1)c1ccccc1Cl -33.9%
CCC(CC)=NNC(=O)c1ccccc1OCc1ccc(F)cc1 -13.1%
CC(=O)c1ccc(-n2nncc2C(C)(C)C)cc1 60.5%
CN(C)c1ccc(/C=C/c2cccc[n+]2[O-])cc1 2.7%
COc1cc(C(=O)NCc2ccc(-c3nc4ccccc4s3)cc2)cc(OC)c1OC -45%
CCOC(=O)C1=C(CN2CCCCCC2)NC(=O)NC1c1ccc2c(c1)OCO2 (centres undefined) -36.5%
CCOc1ccc(-c2nc(N)ncc2-c2ccccc2)c(O)c1 2.9%
Cc1ccc(CNC(=O)CCS(=O)(=O)c2cc3c(cc2Cl)NC(=O)CO3)cc1 -6.8%
CCCc1ccc(S(=O)(=O)NCC2CCCN2CC)cc1 (centres undefined) -7.8%
O=C(CCC(=O)Nc1ccccc1Cl)NNC(=S)Nc1ccccc1C(F)(F)F -30.7%
COc1ccc2[nH]cc(C(=O)CN3CCN(C/C=C/c4ccccc4)CC3)c2c1 -1.2%
CC(=O)C1=C(C)NC(=O)NC1c1cccc([N+](=O)[O-])c1O (centres undefined) -9.2%
O=C(Nc1ccc(Br)cc1)c1cc(-c2ccc3c(c2)OCO3)on1 -33.8%
COc1ccc(C(O)c2nc3ccccc3n2C)cc1OC (centres undefined) 33.1%
COc1ccc(NC(=O)NNC(=O)c2ccc(-c3ccccc3)cc2)cc1 -26.8%
O=C(CSc1nnc(-c2cccnc2)n1Cc1ccco1)Nc1cccc(O)c1 -18.5%
COCCCNC(=O)CCN1C(=O)COc2ccccc21 9.8%
